According to PubChem BioAssay AID2685 (National Center for Advancing Translational Sciences (NCATS), 2010):
Where “and” joins values, the source holds several entries; their conditions need not be identical. Identical values can stand only once. Among all 320,000 compounds or so, about 2,100 (0.66%) were called active. Another 53% or so got no clear call; they are omitted. The call rests on the fitted dose curve; in most records, active means well fitted inhibition curve with a large enough effect in the signal ratio, with a control signal flat (not every such curve was filed as active); inconclusive means small, poorly fitted or top-dose-only effect, or effect the other way, or a change in a side signal; inactive means flat fitted curve, though single readings scatter; the % refers to the signal ratio. The entries come from a sample that favours actives as a whole.

experiment: qHTS Assay for Lipid Storage Modulators in Drosophila S3 Cells; conditions: BODIPY lipid droplet fluorescence, 18-24 h, cells fed with added oleic acid; cell number change: measured here: cell count max response; series mostly up to 46.1 µM;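 on cell number change: cells counted by Cell Tracker Red CMTPX staining in the red channel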
How it was run: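 Drosophila S3 cells loaded with oleic acid (400 uM, as added) and compounds at several concentrations; lipid droplets imaged by 488-nm laser-scanning cytometry, 500–530 nm intensity and object ratio to cell channel. Percent activity normalized to 20 uM Triacsin C.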
Potency means the concentration at half of the fitted maximal effect.

Row | SMILES | Potency | cell number change
1 | O=C(Cc1cccc(F)c1)N1CCCC(CO)(Cc2ccc(F)cc2F)C1 (stereo not drawn) | inactive | 17.6%
2 | COCCNC(=O)CN1C(=O)NC2(CCCc3cc(OC)ccc32)C1=O (stereo not drawn) | inactive | 
3 | CCN(Cc1ccncc1)C(=O)c1cc(COc2ccc(F)cc2F)on1 | inactive | -20.5%
4 | O=C1C(=Cc2cccs2)C(=O)c2ccccc21 | 18.4 µM (active) | -7.62%
5 | COc1ccc(NC(=O)Nc2ccc3c(c2)CCC3)c(OC)c1 | inactive | 9.57%
6 | CC(=O)N(Cc1ccco1)C1(C(=O)NC2CCCC2)CCCCC1 | 14.6 µM (active) | 3.24%
7 | Cc1ccc(CNC(=O)c2ccc(N3CCC4(CC3)CC(c3cccc(Br)c3)=NO4)c(NC(=O)c3ccco3)c2)cc1 | inactive | -15.2%
8 | CCc1nc2ccc(C(=O)NCCc3ccco3)cc2nc1CC | 6.51 µM (active) | 5.81%
9 | Cc1cc(=O)oc2cc(OC(C)C(=O)NCCCn3ccnc3)ccc12 (stereo not drawn) | inactive | 5.93%
10 | O=C(NC(Cc1ccccc1)C(=O)O)/C(=C\c1ccccc1)NC(=O)c1ccco1 (stereo not drawn) | inactive | -6.67%
11 | CCN(CC)CCC(c1ccc(N(C)C)cc1)c1c(OC)cc(OC)c2c(-c3ccccc3)cc(=O)oc12 (stereo not drawn) | inactive | -6.71%
12 | CC1OC2(OC1C)C(=O)Nc1ccccc12 (stereo not drawn) | inactive | 
13 | Cc1ccc(S(=O)(=O)n2nc(OC(=O)c3c(F)cccc3Cl)cc2N)cc1 | inactive | 5.65%
14 | CCNc1nc(N)nc(-c2cc(Cl)ccc2OC)n1 | 3.66 µM (active) | -11.6%
15 | CC(C(=O)Nc1ccccc1)N1CCN(C(=O)c2ccco2)CC1 (stereo not drawn) | inactive | 13.4%
16 | CCc1ccc(C(C(=O)NCc2ccc(F)cc2)N(C(=O)c2csnn2)C2CC2)cc1 (stereo not drawn) | inactive | -0.952%
17 | O=C(c1cc(=O)c2cc(Cl)ccc2o1)N1CCN(Cc2ccccc2)CC1 | inactive | 10.7%
18 | COc1cccc(CNC(=O)CCCn2ncn3c(cc4occc43)c2=O)c1 | inactive | -2.59%
19 | CCn1cc([N+](=O)[O-])c(C(=O)Nc2nc(-c3ccc(C)c(C)c3)c(C)s2)n1 | inactive | -14.3%
20 | CC(C)(C)NC(=O)COC(=O)c1ccc2c(c1)C(=O)N(Cc1ccco1)C2=O | inactive | -13.3%
21 | Cc1cccc(NC(=O)Cn2c(=O)n(CCC(=O)NC3CCCC3)c(=O)c3ccccc32)c1 | inactive | 
22 | C/C(=N\NC(=O)c1c([N+](=O)[O-])c(C)nn1C)c1ccc(NC(=O)C2CCCC2)cc1 | inactive | 5.28%

Row | SMILES | Potency | cell number change
23 | COc1ccc(N2CCN(C(=O)c3ccc4ccccc4n3)CC2)cc1 | inactive | -2.64%
24 | Cc1ccc2nc3c(cc(C(=O)NCC4CCCO4)n3C)c(=O)n2c1 (stereo not drawn) | inactive | 19.4%
25 | CC(Cl)C(=O)c1ccc2c(c1)CCN2C(=O)C1CC1 (stereo not drawn) | inactive | -1.68%
26 | C/C(=N\NC(=O)c1nnn(-c2nonc2N)c1CSc1ccccc1)c1ccco1 | inactive | 
27 | CC(C(=O)O)c1cccc(C(=O)c2ccccc2)c1 (stereo not drawn) | 23% and -14% | 
28 | Nc1c(Cl)cc(C2=NCCn3nc4cc([N+](=O)[O-])ccc4c32)cc1Cl | 5.17 µM (active) | 13.3%
29 | Cc1cc(C)c(OCC(=O)Nc2ccc3c(c2)OCO3)cc1C | inactive | 
30 | COc1ccc(OC)c(NC(=O)CSc2ncccc2C(=O)O)c1 | inactive | 
31 | Cc1cccc(C(=O)OC2CCOC2=O)c1O (stereo not drawn) | 0.731 µM (active) | 4.5%
32 | CCOC(=O)C1=C(C)NC2=C(C(=O)CCC2)C1c1cccs1 (stereo not drawn) | inactive | 25.2%
33 | Fc1cnc(N2CCOCC2)nc1N1CCc2ccccc21 | inactive | -10.6%
34 | Cc1ccccc1OCCC(=O)Nc1ccccc1C(=O)N1CCCCC1 | 5.8 µM (active) | -4.28%
35 | COc1cc(OC)cc(C(=O)NC(C)CNc2ccc(Cl)cc2[N+](=O)[O-])c1 (stereo not drawn) | 16.4 µM (active) | -19.1%
36 | COC(=O)c1ccc(Cl)c(NC(=O)CN(c2ccccc2)S(=O)(=O)c2ccc(OC)cc2)c1 | inactive | -1.49%
37 | COc1cccc(C(=O)Nc2cccc(-c3ccccc3)c2)c1 | 1.46 µM (active) | 5.29%
38 | CCc1cc(=O)oc2cc(C)cc(OC(C)C(=O)NC3CC(C)(C)NC(C)(C)C3)c12 (stereo not drawn) | inactive | 17.3%
39 | Cc1ccc(-c2ccc(S(=O)(=O)NCc3ccco3)cc2)cc1 | inactive | 2.5%
40 | Cc1ccc(NC(=O)CCC(=O)NNS(=O)(=O)c2ccc(Cl)cc2)cc1C | inactive | -13.3%
41 | COc1ccc(Cl)cc1S(=O)(=O)N(C)CC(=O)NCc1ccc2c(c1)OCO2 | inactive | 13.5%
42 | O=C(Cn1ccc(C(F)(F)F)n1)N/N=C/c1ccc2c(c1)OCO2 | inactive | 4.92%
43 | O/N=C1\CCC\C1=C/c1ccco1 | inactive | 0.139%
44 | CCCc1ccc(S(=O)(=O)N(C)S(=O)(=O)c2ccc(F)cc2)cc1 | 0.82 µM (active) | 17.6%

Row | SMILES | Potency | cell number change
45 | COc1cccc(/C=N/NC(=O)c2nc(-c3ccccc3)cc(-c3ccccc3)n2)c1 | 20.6 µM (active) | -10.5%
46 | Cc1nc2nc(SCc3ccccc3)[nH]n2c(=O)c1CCC(C)C | inactive | 19.7%
47 | COc1ccc(CCNC(=O)CCCOc2cc(=O)n(C)c3ccccc23)cc1OC | inactive | 11.7%
48 | Cc1csc(NC(=O)CSc2ncnc3ccccc23)n1 | inactive | -0.862%
49 | CCOC(=O)COc1ccc(S(=O)(=O)Nc2ccc(C)cc2)cc1 | inactive | 11.3%
50 | COc1ccc(C2=NC(C)(C)Cc3cc(OC)c(OC)cc32)cc1 | inactive | -1.73%
51 | CCC(C)COC(c1ccccc1)(c1ccccc1)C(Oc1nc(C)cc(C)n1)C(=O)O (stereo not drawn) | inactive | 
52 | Cc1cc(Cl)ccc1NC(=S)NCCc1ccc(Cl)cc1 | 16.4 µM (active) | -20.6%
53 | O=C(CC1SC(=Nc2ccc(OC(F)F)cc2)N(CCC2=CCCCC2)C1=O)Nc1ccccc1F (stereo not drawn) | inactive | -16.7%
54 | COc1ccc(OC)c(S(=O)(=O)NNC(=S)Nc2ccc3c(c2)OCO3)c1 | inactive | 5.94%
55 | CCC(C)(C)NC(=O)C(c1ccccc1Cl)N(C(=O)CCC(=O)Nc1cc(C)on1)C1CC1 (stereo not drawn) | inactive | 10.4%
56 | O=C(O)c1cc2[nH]c3c(c2cc1Cl)CCCC3 | 4.11 µM (active) | -7.3%
57 | Clc1ccc(CSc2ccc(-c3ccco3)nn2)cc1 | inactive | 
58 | CCOC(=O)N1CCN(CC(O)COc2ccccc2C(C)CC)CC1 (stereo not drawn) | 3.66 µM (active) | 1.1%
59 | COc1ccc2c(c1)c(CC(=O)Nc1cccc(S(N)(=O)=O)c1)c(C)n2C(=O)c1ccc(Cl)cc1 | inactive | -13.5%
60 | O=C(NCCN1C(=O)S/C(=C\c2ccc(Cl)c([N+](=O)[O-])c2)C1=O)C1=COCCO1 | inactive | 12.4%
61 | Cc1cc(C(=O)CSc2nn3c(=O)c(C(C)(C)C)nnc3s2)c(C)n1C1CC1 | inactive | 
62 | CCCN(CCC)CCCNC(=O)C1CCC(CNS(=O)(=O)c2cccc3nsnc23)CC1 (stereo not drawn) | inactive | -15%
63 | Cn1c2c(c3ccccc31)CC/C2=N\O | inactive | 17%
64 | O=C1CC(N2CCN(c3ccc(F)cc3)CC2)C(=O)N1c1ccc(F)cc1 (stereo not drawn) | inactive | -10.9%
